Measurements taken from PubChem BioAssay (NCATS).
“And” between values parts separate entries of the source, which are not always exact repeats. Equal values may be shown once. Results filed as inconclusive are left out. A number with no mark means an inactive call. The source made the active and inactive calls. Calls follow the shape of the dose curve; as a rule, active = well fitted cell-killing curve with a large enough effect; inconclusive = small, poorly fitted or top-dose-only effect, or effect the other way; inactive = no such curve, though single readings can be large or run the other way.

How the values were obtained:
[1] = Viability qHTS for spleen associated tyrosine kinase inhibitor (SYKi) naive MV4-11 cells (AID 1963823); also: nearly all actives have a fitted effect of over 40% in size
Procedure, shortened: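 Seeding of 500 SYKi-naive MV4-11 cells per well onto pre-dispensed compounds preceded a 72 hr incubation at 37 C. Luminescent CellTiter-Glo signal, read after 10 min at room temperature, reflected viable cells.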

[2] = Viability qHTS for spleen associated tyrosine kinase inhibitor (SYKi) drug resistant MV4-11 cells (AID 1963824); also: nearly all actives have a fitted effect of over 35% in size
Procedure, shortened: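 SYK inhibitor-resistant MV4-11 AML cells, 500 per well, added to predispensed compounds and incubated 72 hr at 37 C, 5% CO2. Viability measured by CellTiter-Glo luminescence after 10 min at room temperature.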
Potency is read from the fitted curve at half-maximal effect.

SMILES | Potency [1] | Potency [2] | viability (% of control) [1] | viability, % of control [2]
COCCCNCC1COc2ccccc2O1 (configuration not stated) | inactive | inactive | – | –
Cc1cc(CN)cc(C)c1NC(=O)c1ccc(-c2cc(Cl)ccc2Cl)o1 | 6.51 µM (active) | 9.2 µM (active) | – | –
CC(=O)c1c(O)cc(O[C@@H]2O[C@H](CO)[C@@H](O)[C@H](O)[C@H]2O)cc1O | inactive | inactive | – | –
CC1(C)C(=O)N2c3ccccc3C(O)(CC(C(=O)O)n3cnc4ccccc4c3=O)C2N1O (configuration not stated) | inactive | 0.252 µM (active) | – | –
C=CC(=O)Nc1cc(Nc2ncc(Cl)c(-c3c[nH]c4ccccc34)n2)c(OC)cc1N(C)CCN(C)C | 0.058 µM (active) | 0.0146 µM (active) | – | –
C/C(=N\N=C(N)N)c1ccc(NC(=O)Nc2ccc(/C(C)=N/N=C(N)N)cc2)cc1 | 2.06 µM (active) | 0.731 µM (active) | – | –
NC(=O)[C@H](Cc1ccccc1)NC(=O)[C@H](CCCN=C(N)N)NC(=O)C12CC3CC(CC(C3)C1)C2 | – | – | 88.8% [at 9.25 µM] | 78% [at 9.25 µM]
C=C[C@H]1[C@H](O[C@@H]2O[C@H](CO)[C@@H](O)[C@H](OC(=O)/C=C/c3ccc(O)c(OC)c3)[C@H]2O)OC=C2C(=O)OCC[C@]21O | inactive | inactive | – | –
CC1CC2(O)OC(=O)C3=C2C(CCC3)[C@@]12C[C@@H](c1ccoc1)OC2=O (some centres not stated) | 0.321 µM (active) | inactive | – | –
COc1ccc(CCC(=O)c2c(O)cc(O[C@@H]3O[C@H](CO)[C@@H](O)[C@H](O)[C@H]3O[C@@H]3O[C@@H](C)[C@H](O)[C@@H](O)[C@H]3O)cc2O)cc1O | inactive | inactive | – | –
C[C@@H]1O[C@@H](O[C@@H]2[C@@H](O)[C@H](O[C@H]3[C@H](O[C@H]4CC[C@@]5(C)C(CC[C@]6(C)C5CC=C5[C@@H]7CC(C)(C)CC[C@]7(C(=O)O[C@@H]7O[C@H](CO)[C@@H](O)[C@H](O)[C@H]7O[C@@H]7O[C@@H](C)[C@H](O[C@@H]8O[C@@H](C)[C@H](O)[C@@H](O)[C@H]8O)[C@@H](O)[C@H]7O)CC[C@]56C)[C@@]4(C)CO)O[C@H](C(=O)O)[C@@H](O)[C@@H]3O)O[C@H](CO)[C@H]2O)[C@H](O)[C@H](O)[C@H]1O (some centres not stated) | – | – | 94% [at 9.25 µM] | 108% [at 9.25 µM]
C=C(C(=O)OC[C@H]1O[C@@H](OC(=O)/C=C/c2ccccc2)[C@H](O)[C@@H](O)[C@@H]1O)C(O)CO (some centres not stated) | 7.96 µM (active) | 11.2 µM (active) | – | –
CC1=C(C(=O)O)/C(=C\CO[C@@H]2O[C@H](CO)[C@@H](O)[C@H](O)[C@H]2O)C(OC(=O)/C=C/c2ccc(O)cc2)C1 (some centres not stated) | inactive | inactive | – | –
CC(C)=CCC[C@](C)(O[C@@H]1O[C@H](CO)[C@@H](O)[C@H](O)[C@H]1O)[C@H]1CC[C@]2(C)[C@@H]1[C@H](O)CC1[C@@]3(C)CC[C@H](O)C(C)(C)C3[C@@H](O[C@@H]3O[C@H](CO)[C@@H](O)[C@H](O)[C@H]3O[C@@H]3OC[C@@H](O)[C@H](O)[C@H]3O)C[C@]12C (some centres not stated) | – | – | 84.7% [at 9.25 µM] | 84.8% [at 9.25 µM]
CC1=CC(=O)[C@]2(O[C@@H]3O[C@@H](C)[C@H](O)[C@@H](O)[C@H]3OC(=O)/C=C/c3ccccc3)C=CO[C@@H](O[C@@H]3O[C@H](CO)[C@@H](O)[C@H](O)[C@H]3O)[C@H]12 | inactive | inactive | – | –
Clc1ccc2c(c1)N=C(N1CCNCC1)c1ccccc1N2 | 20.6 µM (active) | 20.6 µM (active) | – | –
O=C(O)C[C@H]1CCC(=O)[C@@H]1C/C=C\CCO | inactive | inactive | – | –
CC1(C)CCC2(CC1)N[C@@H](C(=O)N[C@@H]1CC[C@@H](C(N)=O)OC1)[C@H](c1ccnc(Cl)c1F)[C@]21C(=O)Nc2cc(Cl)ccc21 | 16 µM (active) | 5.68 µM (active) | – | –
CC1(C(=O)Nc2ccc(F)nc2)CCCN1c1nc(Nc2cc(C3CC3)[nH]n2)c2cccn2n1 (configuration not stated) | 1.46 µM (active) | 1.64 µM (active) | – | –
COc1c2cc(c(O[C@@H]3O[C@H](CO)[C@@H](O)[C@H](O)[C@H]3O)c1OC)CCCCC(O)CCc1ccc(O)c-2c1 (some centres not stated) | inactive | inactive | – | –
CC1C(OC(=O)c2ccccc2)C(O)C2C(C(=O)O)=COC(OC3OC(CO)C(O)C(O)C3O)C12 (configuration not stated) | inactive | inactive | – | –
N#Cc1ccc2ncnc(NCCc3ccccc3)c2c1 | 8.2 µM (active) | 4.11 µM (active) | – | –
COc1cc(C(O)C2COC(c3ccc(OC4OC(CO)C(O)C(O)C4O)c(OC)c3)C2CO)ccc1O (configuration not stated) | 4.47 µM (active) | inactive | – | –
COc1cc(/C=C/C(=O)OC[C@H]2O[C@@](CO)(O[C@H]3O[C@H](CO)[C@@H](O)[C@H](O)[C@H]3O)[C@@H](OC(=O)/C=C/c3ccc(O)c(OC)c3)[C@@H]2O)ccc1O | inactive | inactive | – | –
Cc1cc(C)c(CNC(=O)c2cc(-c3ccc(N4CCN(C)CC4)nc3)cc3c2c(C)cn3C(C)C)c(=O)[nH]1 | 13.2 µM (active) and 18.6 µM (active) | 14.8 µM (active) and 16.6 µM (active) | – | –
Cc1cc2c(N3CCCC3)nc(N3CCCC3)nc2n1C | 8.2 µM (active) | 7.31 µM (active) | – | –
